Data taken from PubChem BioAssay AID1159580 (chemical genetic matrix, 2015).
The campaign covered roughly 5,500 compounds. About 2,000 (36%) were called active. About 18% were inconclusive and are not listed. Cut-off read from the data, not from the text of the source: active = normalized growth mostly below about 0.91 (no sharp cut-off); inconclusive = no clear call, values can overlap the other calls; inactive = mostly above about 0.92. The list shows a part of the results.

Assay: chemical genetic growth profiling, strain panel (AID 1159580);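 note: tested at 20 µM; growth read once vehicle control cultures reached saturation at 30 °C; 1 = growth at the plate median or of vehicle wells; lower values mean less growth of the strain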
Details: S. cerevisiae deletion strains, growth OD

Measured: normalized growth

CC1(C)Oc2ccc3ccc(=O)oc3c2CC1O (centres undefined)
inactive: locus YAL013W, strain DEP1, hits give low values 0.994 | locus YAL021C, strain ccr4, hits give low values 1 | locus YAL026C, strain drs2, hits give low values 0.967 | locus YAL030W, strain snc1, hits give low values 0.972 | locus YBL061C, strain skt5, hits give low values 0.971 | locus YBR009C, strain hhf1, hits give low values 0.94 | locus YBR021W, strain FUR4, hits give low values 1.02 | locus YBR023C, strain chs3, hits give low values 0.984 | locus YBR171W, strain sec66, hits give low values 0.976 | locus YBR229C, strain ROT2, hits give low values 0.998 | locus YBR231C, strain swc5, hits give low values 0.976 | locus YBR279W, strain paf1, hits give low values 0.987 | locus YCL011C, strain gbp2, hits give low values 0.963 | locus YCL016C, strain dcc1, hits give low values 0.988 | locus YCL029C, strain bik1, hits give low values 1.01 | locus YCL061C, strain MRC1, hits give low values 0.989 | locus YCL069W, strain vba3, hits give low values 0.968 | locus YCR088W, strain abp1, hits give low values 0.986 | locus YDL005C, strain med2, hits give low values 0.975 | locus YDL035C, strain GPR1, hits give low values 0.991 | locus YDL040C, strain nat1, hits give low values 0.979 | locus YDL074C, strain BRE1, hits give low values 1.01 | locus YDL101C, strain DUN1, hits give low values 0.995 | locus YDL134C, strain PPH21, hits give low values 0.974 | locus YDL185W, strain tfp1, hits give low values 1.02 | locus YDL192W, strain arf1, hits give low values 1.02 | locus YDR001C, strain nth1, hits give low values 0.97 | locus YDR069C, strain doa4, hits give low values 0.957 | locus YDR101C, strain arx1, hits give low values 1.02 | locus YDR137W, strain rgp1, hits give low values 0.99 | locus YDR150W, strain NUM1, hits give low values 1.01 | locus YDR159W, strain sac3, hits give low values 0.922 | locus YDR162C, strain NBP2, hits give low values 0.978 | locus YDR195W, strain ref2 0.971 | locus YDR297W, strain sur2, hits give low values 0.971 | locus YDR318W, strain mcm21, hits give low values 0.977 | locus YDR334W, strain swr1, hits give low values 0.982 | locus YDR335W, strain msn5, hits give low values 0.993 | locus YDR388W, hits give low values 1 | locus YDR392W, strain spt3, hits give low values 0.91 | locus YDR502C, strain sam2, hits give low values 0.994 | locus YEL003W, strain gim4, hits give low values 0.977 | locus YEL037C, strain rad23, hits give low values 0.982 | locus YEL061C, strain CIN8 (second series), hits give low values 0.977 | locus YEL061C, strain CIN8, hits give low values 0.992 | locus YER015W, strain faa2, hits give low values 0.968 | locus YER016W, strain bim1, hits give low values 0.996 | locus YER110C, hits give low values 1.01 | locus YER111C, strain swi4, hits give low values 0.982 | locus YER155C, strain BEM2 (second series), hits give low values 0.956 | locus YER155C, strain BEM2, hits give low values 1.01 | locus YER167W, strain BCK2, hits give low values 0.978 | locus YFR010W, strain ubp6, hits give low values 0.972 | locus YGL078C, strain dbp3, hits give low values 0.999 | locus YGL086W, strain mad1, hits give low values 1.04 | locus YGL167C, strain pmr1, hits give low values 0.961 | locus YGL173C, strain kem1, hits give low values 0.975 | locus YGL227W, strain vid30, hits give low values 0.97 | locus YGL240W, strain doc1, hits give low values 0.97 | locus YGL248W, strain PDE1, hits give low values 0.998 | locus YGL253W, strain hxk2, hits give low values 1 | locus YGR078C, strain PAC10, hits give low values 0.999 | locus YGR135W, strain pre9, hits give low values 0.978 | locus YGR252W, strain gcn5, hits give low values 0.928 | locus YHR013C, strain ard1, hits give low values 0.943 | locus YHR027C, strain rpn1, hits give low values 0.973 | locus YHR030C, strain SLT2, hits give low values 1 | locus YHR079C, strain IRE1 (second series), hits give low values 1 | locus YHR094C, strain hxt1, hits give low values 1.02 | locus YHR129C, strain ARP1, hits give low values 1 | locus YHR142W, strain chs7, hits give low values 0.996 | locus YHR200W, strain rpn10, hits give low values 1.01 | locus YIL066C, strain RNR3, hits give low values 1 | locus YIL073C, strain SPO22, hits give low values 1.02 | locus YIL125W, strain kgd1, hits give low values 1.02 | locus YIR030C, strain dcg1, hits give low values 1.01 | locus YJL092W, strain hpr5, hits give low values 0.989 | locus YJL095W, strain BCK1 (second series), hits give low values 0.996 | locus YJL095W, strain BCK1, hits give low values 0.986 | locus YJL115W, strain asf1, hits give low values 0.984 | locus YJL129C, strain trk1, hits give low values 0.977 | locus YJL134W, strain LCB3, hits give low values 1 | locus YJL154C, strain vps35, hits give low values 0.978 | locus YJL164C, strain tpk1, hits give low values 1.01 | locus YJL166W, strain qcr8, hits give low values 0.989 | locus YJL168C, strain set2, hits give low values 1.01 | locus YJL187C, strain SWE1 (second series), hits give low values 1.01 | locus YJL187C, strain SWE1, hits give low values 0.976 | locus YJR043C, strain POL32, hits give low values 0.995 | locus YKL009W, strain mrt4, hits give low values 1.01 | locus YKL068W, hits give low values 0.998 | locus YKL085W, strain MDH1 (second series), hits give low values 1.01 | locus YKL085W, strain MDH1, hits give low values 1.01 | locus YKL160W, strain elf1, hits give low values 1.02 | locus YKR001C, strain vps1, hits give low values 1.03 | locus YKR026C, strain gcn3, hits give low values 0.957 | locus YKR091W, strain srl3, hits give low values 0.965 | locus YLL001W, strain dnm1, hits give low values 0.987 | locus YLL026W, hits give low values 0.977 | locus YLL041C, strain sdh2, hits give low values 0.989 | locus YLR027C, strain aat2, hits give low values 0.982 | locus YLR039C, strain RIC1, hits give low values 0.998 | locus YLR058C, strain SHM2, hits give low values 0.992 | locus YLR102C, strain apc9, hits give low values 1.01 | locus YLR221C, strain rsa3, hits give low values 0.994 | locus YLR258W, strain gsy2, hits give low values 0.971 | locus YLR262C, strain YPT6 (second series), hits give low values 0.989 | locus YLR262C, strain YPT6, hits give low values 0.956 | locus YLR268W, strain sec22, hits give low values 1.05 | locus YLR320W, strain mms22, hits give low values 0.998 | locus YLR330W, strain CHS5, hits give low values 1 | locus YLR342W, strain FKS1 (second series), hits give low values 1.02 | locus YLR342W, strain FKS1, hits give low values 0.973 | locus YLR357W, strain rsc2, hits give low values 0.961 | locus YLR370C, strain arc18, hits give low values 0.976 | locus YLR371W, strain rom2, hits give low values 1.01 | locus YLR384C, strain iki3, hits give low values 0.976 | locus YLR418C, strain cdc73, hits give low values 0.978 | locus YML016C, strain PPZ1, hits give low values 1 | locus YML032C, strain rad52, hits give low values 0.976 | locus YML120C, strain ndi1, hits give low values 0.988 | locus YML124C, strain tub3, hits give low values 0.994 | locus YMR058W, strain fet3, hits give low values 0.979 | locus YMR078C, strain ctf18, hits give low values 1.02 | locus YMR125W, strain sto1, hits give low values 0.935 | locus YMR129W, hits give low values 0.966 | locus YMR205C, strain PFK2, hits give low values 0.941 | locus YMR223W, strain ubp8, hits give low values 0.996 | locus YMR231W, strain pep5, hits give low values 0.977 | locus YMR307W, strain GAS1, hits give low values 1.04 | locus YNL067W, strain RPL9B, hits give low values 1 | locus YNL071W, strain lat1, hits give low values 0.988 | locus YNL209W, strain ssb2, hits give low values 0.965 | locus YNL233W, strain BNI4, hits give low values 1 | locus YNL248C, strain rpa49, hits give low values 1.02 | locus YNL250W, strain rad50, hits give low values 1.01 | locus YNL271C, strain bni1, hits give low values 1.01 | locus YNL298W, strain CLA4, hits give low values 1 | locus YNL307C, strain MCK1, hits give low values 1.02 | locus YNL322C, strain KRE1 (second series), hits give low values 0.967 | locus YNR049C, strain mso1, hits give low values 0.97 | locus YNR052C, strain pop2, hits give low values 1.02 | locus YOL006C, strain TOP1, hits give low values 1.02 | locus YOL012C, strain htz1 0.905 | locus YOL147C, strain pex11, hits give low values 1 | locus YOR001W, strain rrp6, hits give low values 1.02 | locus YOR061W, strain CKA2, hits give low values 1 | locus YOR069W, strain VPS5, hits give low values 1 | locus YOR070C, strain gyp1, hits give low values 0.987 | locus YOR080W, strain dia2, hits give low values 0.975 | locus YOR083W, strain WHI5, hits give low values 1.03 | locus YOR106W, strain vam3, hits give low values 0.995 | locus YOR136W, strain idh2, hits give low values 1.01 | locus YOR144C, strain elg1, hits give low values 1 | locus YOR184W, strain ser1, hits give low values 0.988 | locus YOR265W, strain rbl2, hits give low values 0.987 | locus YOR270C, strain vph1, hits give low values 1.02 | locus YOR290C, strain snf2, hits give low values 0.924 | locus YOR316C, strain cot1, hits give low values 1 | locus YPL051W, strain arl3, hits give low values 1.02 | locus YPL078C, strain atp4, hits give low values 1 | locus YPL106C, strain sse1, hits give low values 0.95 | locus YPL240C, strain hsp82, hits give low values 0.974 | locus YPL241C, strain CIN2, hits give low values 0.996 | locus YPR119W, strain clb2, hits give low values 0.997 | locus YPR141C, strain kar3, hits give low values 1.01 | locus YPR163C, strain tif3, hits give low values 1.01 | locus YPR167C, strain met16, hits give low values 1 | strain wtn01, hits give low values 1.05
